Out of some 7,400 compounds screened, about 4,100 (55%) were called active.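 Rule for the calls: active = inhibition of yeast growth at or above a set limit in either of two repeat tests at 20 µM; inactive = the rest.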 The set was probably picked from earlier hits. The list is a sample of the results.
assay: tim10-1 ts yeast growth inhibition, retested – single concentration, luminescence, S. cerevisiae, confirmation (AID 463213);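 note: tim10-1 mutant grown at permissive 25 °C to find synthetic lethal compounds; 0% = DMSO yeast wells and 100% = medium wells without yeast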; conditions: S. cerevisiae tim10-1 ts strain growth, BacTiter-Glo, 24 h; at 20 µM; stronger effect = higher value

Compound	inhibition
COc1ccc2nc(/N=C(\N)NC(=O)Nc3ccccc3)nc(C)c2c1	51% (active)
COc1ccc(CS(=O)/C(Cl)=C(/Cl)C(=O)Nc2ccc(OC)nc2)cc1 (stereo not given)	34.8% (active)
CCOC(=O)C1=C(C)N=c2s/c(=C\C(=O)OC)c(=O)n2C1c1ccc(OC)cc1 (stereo not given)	24.7% (inactive)
COC(=O)c1ccc(NC(=O)c2ccccc2NS(=O)(=O)c2ccccc2)cc1	19.4% (inactive)
Cc1cc(C)c(S(=O)(=O)c2ccccc2)c(OC(=O)c2c(F)cccc2Cl)n1	41.5% (active)
CN(C)C(=O)c1ccc2c(c1)C1C3CCC(C3)C1C(c1ccccc1)N2 (stereo not given)	25.9% (inactive)
CSC1=N/C(=C\C=C\c2cccs2)C(=O)S1	51.9% (active)
N/C(=N\OC(=O)c1cc(-c2ccccc2)nc2ccccc12)c1ccncc1	70.7% (active)
Nc1cc(OC(=O)c2ccccc2Br)nn1S(=O)(=O)c1ccccc1	33.8% (active)
N/C(Cc1ccc([N+](=O)[O-])cc1)=N\OC(=O)COc1ccc2ccccc2c1	74.3% (active)
O=C(NCCc1ccc(F)cc1)c1ccc(S(=O)(=O)N2CCCCC2)cc1	43.5% (active)
OC(CNCC1CCCO1)Cn1c2ccc(Br)cc2c2cc(Br)ccc21 (stereo not given)	3.65% (inactive)
O=C(Cc1ncc(C(F)(F)F)cc1Cl)Nc1cccc(Br)c1	30.4% (inactive)
CSc1ccc(S(=O)(=O)NCc2ccc(Cl)cc2)cc1	30.4% (active)
O=C(/C=C/c1ccc(Cl)c([N+](=O)[O-])c1)c1ccc(O)cc1	48.3% (active)
FC(F)(F)Oc1ccc(NC(=S)NCc2ccccc2)cc1	47% (active)
Cc1onc(NC(=O)c2ccc([N+](=O)[O-])o2)c1Br	45.9% (active)
C=CCNC(=S)N1CCN(CCN=Cc2c(C)[nH]n(-c3ccc([N+](=O)[O-])cc3)c2=O)CC1	27.4% (inactive)
CCCCCCCCCCCCCCCC(=O)OC/C=C(C)/C=C/C=C(C)/C=C/C1=C(C)CCCC1(C)C	17.2% (inactive)
CC(C)c1nccn1S(=O)(=O)c1cc([N+](=O)[O-])ccc1Cl	28.7% (inactive)
Fc1cccc(Cl)c1CSc1ccc(-c2ccco2)nn1	39.5% (active)
COc1ccccc1C1SCCN1C(=O)c1ccc([N+](=O)[O-])cc1 (stereo not given)	15.9% (inactive)
Cc1cc(C)n(-c2nc(SCC(=O)N3CCCC3)c3c4c(sc3n2)CCCC4)n1	40.1% (active)
Cc1[nH]n(C(N)=S)c(=O)c1N=Nc1ccc(Cl)cc1Cl	61.3% (active)

Compound	inhibition
CC1=C/C(=N\OS(=O)(=O)c2ccccc2)C=CC1=O	60.8% (active)
Cc1cccc(C2c3[nH]c4ccccc4c3CCN2C(=O)c2cc(-c3cccn3C)n[nH]2)n1 (stereo not given)	14.3% (inactive)
S=c1[nH]c2ccccc2c2ccccc12	7.95% (inactive)
CCCN(CC1COc2ccccc2O1)C(=S)Nc1ccc(C)cc1 (stereo not given)	36.7% (active)
O=[N+]([O-])c1c(NCCO)cc(Sc2nc3ccccc3s2)c2nonc12	19% (active)
CC1CCCC(C)N1C(=O)CN1CCN(c2nc(-c3ccc(F)cc3)cs2)CC1 (stereo not given)	37.2% (active)
Cc1sc2ncnc(SCC(=O)Nc3ccc(CN4CCCC4)cc3)c2c1C	23.3% (inactive)
COc1ccccc1-n1ccnc(SCC(=O)NC2CCCCC2)c1=O	11.8% (inactive)
CSC(=S)N/N=C/c1c[nH]c2ccccc12	41.7% (active)
Cc1ccc(C(=O)NC(=S)Nc2ccccc2C)cc1	29.8% (active)
COc1cccc(-c2cc3nc4c(c(N5CCC6(CC5)OCCO6)n3n2)CCCC4)c1	-1.05% (inactive)
Cc1oc2c(c1C(=O)N1CCOCC1)C(=O)c1ccccc1C2=O	27.7% (active)
CSc1ccc(S(=O)(=O)NC2CCCCC2)cc1	22.4% (inactive)
CCOC(=O)c1c(-c2ccccc2)oc2cc(Br)c(O)cc12	39.4% (active)
CCOc1ccc2nc(N3CCCN(C(=O)Nc4ccccc4C)CC3)c(C#N)cc2c1	26.7% (inactive)
Cc1ccc(N2C(=O)C(Cc3ccccc3)NC2=S)cc1 (stereo not given)	16.7% (inactive)
O=C(Cc1ccc(Cl)c(Cl)c1)Nc1ccc(SC(F)F)cc1	35.9% (active)
N/C(Cc1ccc([N+](=O)[O-])cc1)=N\OC(=O)C1CCCCC1	79.8% (active)
CCCCNC(=S)N/N=C1\CCCCc2ccccc21	22.1% (inactive)
Brc1ccc(C2=CC(c3ccco3)n3ncnc3N2)cc1 (stereo not given)	18.9% (inactive)
O=C(Nc1nc(-c2ccco2)c(-c2ccco2)s1)c1ccco1	65.9% (active)
CCOC(=O)Cc1csc(SCC(=O)NC(C)C23CC4CC(CC(C4)C2)C3)n1 (stereo not given)	40.4% (active)
NS(=O)(=O)c1ccc(NC(=S)Nc2ccc(Br)c(Cl)c2)cc1	41.2% (active)
O=C(c1ccc(CSc2ccccc2)cc1)N1CCCCCC1	26.4% (inactive)

Compound	inhibition
Cc1[nH]n(-c2ccc([N+](=O)[O-])cc2)c(=O)c1C=NCCN1CCN(C(=O)c2ccccc2F)CC1	40.4% (active)
O=C(COc1ccccc1F)NNC(=O)c1ccc(N2CCCCC2)c([N+](=O)[O-])c1	25.8% (inactive)
COc1ccccc1C1C(C#N)=C(N)Oc2c1c(-c1ccccc1)nn2-c1ccccc1 (stereo not given)	21.8% (inactive)
O=c1oc(-c2ccco2)nc2sc3c(c12)CCCCC3	3.45% (inactive)
CN(C)CCCN(C(=O)c1ccc(S(=O)(=O)N2CCCc3ccccc32)cc1)c1nc2ccc(F)cc2s1	44.5% (active)
Cc1ccccc1OCC(=O)Nc1ccc(N2CCN(C(=O)C(C)C)CC2)c(Cl)c1	66.9% (active)
Cc1cccc(OCCNC(=S)NC(=O)c2cccnc2)c1	27.1% (inactive)
Cc1cccc(/C(N)=N/OC(=O)c2ccccc2Cl)c1	50.9% (active)
CNC(=O)/C(C#N)=C/c1c(F)cccc1Cl	50.1% (active)
COc1ccc(C(=O)Nc2ccc(-n3nncc3C(C)(C)C)cc2)cc1	38.6% (active)
COc1cc(C(=O)Nc2nccs2)cc(OC)c1OC	29% (inactive)
COc1ccc(/C(N)=N/OC(=O)Cc2ccccc2)cc1	15.5% (inactive)
COc1ccc(C)cc1Nc1nc(C)nc2c1oc1ccccc12	25.5% (inactive)
COc1ccccc1CNC(=O)c1ccc(SC)cc1OC	20.9% (inactive)
O=C(Nc1cccc(Cl)c1)c1cncn1-c1ccc(F)cc1	33% (active)
COc1ccc(/C=N/Nc2ncnc3sc4c(c23)CCCC4)cc1O	17.2% (inactive)
CCOc1cccc(-c2nn3c(-c4ccccn4)nnc3s2)c1	39% (active)
Cc1nc(-c2ccccc2)cn2c1nc1ccccc12	36% (active)
Cc1cccc(CN2CCC(CNC(=O)Nc3ccc(F)c(Cl)c3)CC2)c1	14.9% (inactive)
c1ccc(-c2cn3c(n2)CCc2ccc4cccnc4c2-3)cc1	30.3% (active)
N/C(=N\OC(=O)CCC1CCCCC1)c1ccccn1	45.5% (active)
Cc1ccc(S(=O)(=O)NC(C(=O)N2CCOCCOCCOCCOCC2)c2ccccc2)cc1 (stereo not given)	0.85% (inactive)
CN(c1ccccc1)S(=O)(=O)c1ccc(NC(=O)COc2ccccc2)cc1	34.2% (active)
Oc1c(CN2CCN(c3ccc(F)cc3)CC2)cc(Cl)c2cccnc12	32% (active)

Compound	inhibition
N#CC1(C#N)C(C(=O)C23CC4CC(CC(C4)C2)C3)C12CCOCC2 (stereo not given)	41.9% (active)
CC1(C)CCSC(/C=C/c2ccccc2)=N1	49.4% (active)
O=C(C(=O)N1CCc2ccccc2C1)c1c[nH]c2ccccc12	12.1% (inactive)
CCc1ccc(-c2cc(C(=O)NCc3ccco3)c3ccccc3n2)s1	32.3% (active)
O=S(=O)(Nc1cccc(Oc2ccc(Cl)cc2)n1)c1ccc(F)cc1	45% (active)
O=C(Oc1c(-c2ccco2)oc2ccccc2c1=O)c1cccnc1	42.6% (active)
Cc1cc(Br)ccc1NC(=O)c1sc2ncn(CC(=O)N3CCN(c4ccccn4)CC3)c(=O)c2c1C	-10.2% (inactive)
O=C(Oc1ccc(-c2nc(-c3ccccn3)no2)cc1)c1ccccc1	30.3% (inactive)
Oc1c(Cl)cc(Cl)c(Cl)c1Cc1c(O)c(Cl)cc(Cl)c1Cl	88.7% (active)
O=C(CCc1ccc(S(=O)(=O)N2CCOCC2)cc1)Nc1ccc2ccccc2c1	28.1% (inactive)
CCc1ccc(C(=O)NC(=S)Nc2ccccc2N2CCOCC2)cc1	17.1% (inactive)
COC(=O)CCc1sc(Nc2ccc(Br)cc2)nc1-c1ccc(OC)cc1	19.9% (inactive)
COc1ccc(CNC(=O)/C(C#N)=C/c2cccc(OC)c2OC)cc1	78.2% (active)
O=[N+]([O-])c1ccc(C=Nc2ccc(Cl)cc2Cl)s1	69.8% (active)
O=C1Oc2ccccc2C(=O)/C1=C/c1ccccc1O	55.9% (active)
Cc1ccccc1CC1(CO)CCCN(C(=O)c2cc(-c3ccccc3)no2)C1 (stereo not given)	21.1% (inactive)
Cc1ccc(-c2csc(NC(=O)C3=COCCO3)n2)cc1C	18.2% (inactive)
CCCc1cc(-c2nc(-c3ccc(C)cc3)cs2)ccn1	34.8% (active)
Cc1nonc1C1CCCN1C(=O)c1cc(COc2cccc(C(F)(F)F)c2)on1 (stereo not given)	41.6% (active)
O=C(CC(O)(C(F)(F)F)C(F)(F)F)Nc1ccc(Cl)c(Cl)c1	88.2% (active)
Cc1ccc(-c2csc(-c3c[nH]c4ccccc34)n2)cc1	50.9% (active)
c1c2c(cc3sc(N4CCCCC4)nc13)OCCO2	27.8% (inactive)
O=C(Nc1cccc(F)c1)NC1CCCCCCC1	20.1% (inactive)

— PubChem BioAssay AID463213 (Sanford-Burnham Center for Chemical Genomics, 2010)
